# For part of these data: Measured potencies and affinities stand elsewhere. Activity calls are given as the source filed them.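 Rule for the calls, unless noted: active = fluorescence ratio normalized to control raised more than 50% in primary screen plus both repeat runs; inactive = the rest.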
# Key:
# [1] = test system: TRPC4 beta (transient receptor potential cation channel C4), mouse; assay: TRPC4 cation channel opening, retest – cell-based, Fluo4 calcium, HEK293 TRPC4beta/mu-opioid, duplicates, 10 µM, confirmation (AID 2426); conditions: Fluo4 calcium fluorescence, at 10 µM; hits give high values;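 for activation: percent rise of integrated ratio over buffer wells lacking compound which define 0%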
# [2] = test system: transient receptor potential cation channel C4 beta (TRPC4), mouse; assay: TRPC4 cation channel opening, second retest – cell-based, second round, Fluo4, HEK293 TRPC4beta/mu-opioid, 1 µM, confirmation (AID 2461;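 active = primary screen active and over 50% activation in each of two duplicate runs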;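 for activation: 0% = wells without test compound as baseline of integrated fluorescence ratio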); conditions: Fluo4 calcium fluorescence, at 1 µM; hits give high values
# [3] = test system: TRPC4 (transient receptor potential cation channel C4 beta), mouse; assay: potentiation of DAMGO EC20 TRPC4 response – cell-based, second round, Fluo-4, HEK293 TRPC4beta/mu-opioid, 1 µM, confirmation (AID 2554;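 active = primary screen hit whose fluorescence ratio, in both repeats, exceeds the weak agonist control mean by 3 SD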); conditions: DAMGO EC20, Fluo-4 calcium flux, at 1 µM; hits give high values
# [4] = test system: TRPC4 beta (transient receptor potential cation channel C4), mouse; assay: potentiation of DAMGO EC20 TRPC4 response – cell-based, Fluo-4, HEK293 TRPC4beta/mu-opioid, confirmation (AID 2555;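 active = primary screen hit whose calcium fluorescence ratio, in both repeats, exceeds the weak agonist control mean by 3 SD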); conditions: DAMGO EC20, Fluo-4 calcium flux, at 10 µM; hits give high values
# [5] = biological target: Short transient receptor potential channel 4 (Mus musculus) (UniProt Q9QUQ5); assay: blockers of DAMGO-evoked TRPC4 calcium flux – cell-based, Fluo4, HEK293 TRPC4beta/mu-opioid, confirmation (AID 2636;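 active = calcium signal cut by more than 3 SD below the full-agonist control yet still positive, in both repeats and the earlier primary screen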); conditions: at 10 µM; hits give high values
# [6] = biological target: Short transient receptor potential channel 4 (Mus musculus) (UniProt Q9QUQ5); assay: blockers of DAMGO-evoked TRPC4 calcium flux – cell-based, second round, Fluo4, HEK293 TRPC4beta/mu-opioid, 1 µM, confirmation (AID 2637;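 active = calcium signal ratio cut to more than 3 SD under the fully stimulated control mean yet still positive, in both repeats and the primary screen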); conditions: at 1 µM; hits give high values
# [7] = biological target: Short transient receptor potential channel 4 (Mus musculus) (UniProt Q9QUQ5); assay: potentiation of DAMGO-evoked TRPC4 calcium signal – cell-based, HEK293 TRPC4/mu-opioid, Fluo-4 calcium, EC20 DAMGO, dose response (AID 434941;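 active = earlier screen potentiator hit that boosts the TRPC4 ion channel at some dose, with a dose response; inactive = no potentiation, no dose response, or not a prior hit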;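 note: calcium entry triggered by an EC20 dose of DAMGO at the co-expressed mu-opioid receptor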)
# [8] = biological target: Short transient receptor potential channel 4 (Mus musculus) (UniProt Q9QUQ5); assay: block of DAMGO-driven TRPC4 calcium entry – cell-based, HEK293 TRPC4/mu-opioid, Fluo-4 calcium, dose response (AID 434942;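 active = primary screen inhibitor hit that blocks the TRPC4 channel at some tested dose, yielding a dose curve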)
# [9] = biological target: Short transient receptor potential channel 6 (Mus musculus) (UniProt Q61143); assay: TRPC6 blockade by TRPC4 inhibitor hits – cell-based, HEK293, membrane potential dye, duplicate, selectivity assay for TRPC4 inhibitor project, confirmation (AID 434948;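 active = active in primary screen and both duplicates, each dropping signal beyond three positive-control SD with fluorescence still positive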); conditions: HEK293 TRPC6, membrane potential dye fluorescence, at 10 µM, stimulated with maximal-effect acetylcholine; hits give high values
# [10] = biological target: Short transient receptor potential channel 6 (Mus musculus) (UniProt Q61143); assay: TRPC6 opening by TRPC4 activator hits – cell-based, HEK293, membrane potential dye, duplicate, selectivity assay for TRPC4 activator project, confirmation (AID 434950;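 active = membrane potential signal rise above negative control mean plus 3 SD in both duplicates, also active in the earlier TRPC4 screen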;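 for activation: 0% = buffer only wells and 100% = acetylcholine maximal-effect wells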); conditions: HEK293 TRPC6, membrane potential fluorescence, at 10 µM; activation: hits give high values; outcome: activation
# [11] = biological target: Short transient receptor potential channel 6 (Mus musculus) (UniProt Q61143); assay: positive modulators of mouse TRPC6 channel – HEK293 cells, membrane potential dye, duplicate, selectivity assay for TRPC4 potentiator project, confirmation (AID 434952;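 active = compound raising the membrane signal above positive-control mean plus 3 SD in both repeats, and a primary screen hit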); conditions: HEK293 TRPC6, membrane potential dye fluorescence, at 10 µM, maximal acetylcholine added after compound; hits give high values
# [12] = biological target: Short transient receptor potential channel 4 (Mus musculus) (UniProt Q9QUQ5); assay: calcium flux activators in TRPC4/5HT1a cells, counter-screen for TRPC4 activator project, cell-based, second counter screen, HEK293 TRPC4/5HT1a, Fluo-4 (AID 434977;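 active = calcium signal rise above buffer-control mean plus 5 SD in both duplicates, and also a hit in the primary screen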;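 for activation: plate controls were assay buffer for no effect and maximal serotonin response for full effect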); conditions: Fluo-4 calcium flux, at 10 µM; hits give high values
# [13] = serotonin-gated TRPC4 signal block – cell-based, second counter screen, HEK293 TRPC4/5HT1a, Fluo-4, counter-screen for TRPC4 inhibitor project, confirmation (AID 434978;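 active = primary screen active whose calcium signal fell more than 3 SD beyond the full-serotonin control mean in both duplicate plates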;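 note: serotonin given first at submaximal then at maximal dose after compound preincubation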); conditions: Fluo-4 calcium flux, at 10 µM, serotonin added to trigger calcium flux; hits give high values
# [14] = test system: TRPC4 (mouse), co-expressed with 5HT1a in HEK293; assay: enhancement of serotonin-evoked TRPC4 response – cell-based, second counter screen, HEK293 TRPC4/5HT1a, Fluo-4, counter-screen for TRPC4 potentiator project, confirmation (AID 434979;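 active = signal rise over 3 SD above mean of control wells given weak agonist, in both repeats and first screen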); conditions: Fluo-4 calcium flux, at 10 µM, serotonin added at its EC20 dose; hits give high values
# [15] = nonspecific calcium rise without TRPC4 – cell-based, HEK293 mu-opioid receptor line, counter-screen for TRPC4 activator project, confirmation (AID 449723;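 active = hit in primary screen, with calcium signal over 5 SD above buffer well mean in both duplicates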;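 note: counter screen cells carry the mu-opioid receptor alone and lack TRPC4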); conditions: HEK293 mu-opioid cells, Fluo-4 calcium fluorescence, at 10 µM; hits give high values
# [16] = nonspecific potentiation of DAMGO calcium response – cell-based, HEK293 mu-opioid receptor line, counter-screen for TRPC4 allosteric potentiator project, confirmation (AID 449724;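 active = calcium signal rise more than 3 SD above the low-dose agonist control mean, in both duplicate plates and the primary screen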); conditions: HEK293 mu-opioid receptor cells, Fluo-4 calcium flux, at 10 µM, compound added before EC20 DAMGO stimulus; hits give high values
# [17] = nonspecific flux increase, KCNQ1-free cells – parental CHO cells, counter-screen for KCNQ1 potentiator project (AID 493006;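 active = duplicate-averaged activation above buffer control mean plus 5 SD of those controls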;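 for activation: fluorescence ratio of max minus min over baseline after K+ and Tl+ depolarization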); conditions: parental CHO-K1 cells, FluxOR thallium flux, at 10 µM; hits give high values
# [18] = biological target: Potassium voltage-gated channel subfamily KQT member 1 (Homo sapiens) (UniProt P51787); assay: enhancement of KCNQ1 channel thallium flux – FluxOR thallium flux, CHO cells, duplicates, confirmation (AID 493007;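 active = potentiation averaged over duplicate wells exceeding buffer-only control mean by more than 3 SD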;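 for outcome: cells depolarized by a potassium plus thallium sulfate stimulus after compound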;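 for potentiation: 0% = buffer-only wells and 100% = R-L3 activator control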); conditions: KCNQ1 cell line, FluxOR thallium flux fluorescence, at 10 µM; hits give high values, % of reference activator effect, buffer zero
# [19] = biological target: Potassium voltage-gated channel subfamily KQT member 2 (Rattus norvegicus) (UniProt O88943); assay: KCNQ2 thallium flux enhancement – KCNQ2-CHO-K1 cells, selectivity assay for KCNQ1 potentiator project (AID 493009;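 active = mean duplicate potentiation above the buffer control mean plus 5 SD of buffer wells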;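 note: assay conditions were tuned for KCNQ1 rather than KCNQ2 modulators; signal is max minus min fluorescence divided by baseline after thallium stimulus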); conditions: FluxOR thallium flux fluorescence, at 10 µM; hits give high values, scaled: buffer 0, activator control 100
# [20] = biological target: Potassium voltage-gated channel subfamily KQT member 1 (Homo sapiens) (UniProt P51787); assay: KCNQ1 activators by electrophysiology – IonWorks patch clamp, KCNQ1-CHO cells, orthogonal assay for KCNQ1 potentiator project, confirmation (AID 493184;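 active = current rise at least 3 SD above the untreated control mean in each of two repeat wells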;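 for current potentiation: percent change of the same well's current before compound addition so 0% = no change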); conditions: automated patch clamp current, at 10 µM; hits give high values
# Sequence of Potassium voltage-gated channel subfamily KQT member 2 (Rattus norvegicus) (O88943 whole entry, looked up): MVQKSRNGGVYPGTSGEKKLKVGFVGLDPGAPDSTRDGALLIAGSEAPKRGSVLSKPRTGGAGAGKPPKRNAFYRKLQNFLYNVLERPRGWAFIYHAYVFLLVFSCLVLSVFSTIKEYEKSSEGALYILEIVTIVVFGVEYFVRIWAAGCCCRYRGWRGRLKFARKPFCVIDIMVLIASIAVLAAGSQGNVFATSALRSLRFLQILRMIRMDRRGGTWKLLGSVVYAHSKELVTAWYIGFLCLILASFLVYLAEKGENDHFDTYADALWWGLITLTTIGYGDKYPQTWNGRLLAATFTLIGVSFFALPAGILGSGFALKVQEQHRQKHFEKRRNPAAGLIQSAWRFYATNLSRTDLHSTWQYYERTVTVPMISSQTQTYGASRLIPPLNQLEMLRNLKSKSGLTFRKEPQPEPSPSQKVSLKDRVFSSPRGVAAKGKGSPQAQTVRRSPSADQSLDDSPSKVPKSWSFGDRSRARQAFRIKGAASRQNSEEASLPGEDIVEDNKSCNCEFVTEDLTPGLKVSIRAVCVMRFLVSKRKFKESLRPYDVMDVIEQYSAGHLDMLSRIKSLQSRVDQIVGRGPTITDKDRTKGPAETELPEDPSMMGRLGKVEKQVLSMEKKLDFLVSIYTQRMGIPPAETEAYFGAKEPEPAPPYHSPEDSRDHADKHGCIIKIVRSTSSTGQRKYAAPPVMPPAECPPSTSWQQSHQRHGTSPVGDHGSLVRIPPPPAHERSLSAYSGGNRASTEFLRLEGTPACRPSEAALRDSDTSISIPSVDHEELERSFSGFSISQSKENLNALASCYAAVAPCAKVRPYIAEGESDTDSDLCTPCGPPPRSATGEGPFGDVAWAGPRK
# Sequence of Short transient receptor potential channel 4 (Mus musculus) (Q9QUQ5 whole entry, looked up): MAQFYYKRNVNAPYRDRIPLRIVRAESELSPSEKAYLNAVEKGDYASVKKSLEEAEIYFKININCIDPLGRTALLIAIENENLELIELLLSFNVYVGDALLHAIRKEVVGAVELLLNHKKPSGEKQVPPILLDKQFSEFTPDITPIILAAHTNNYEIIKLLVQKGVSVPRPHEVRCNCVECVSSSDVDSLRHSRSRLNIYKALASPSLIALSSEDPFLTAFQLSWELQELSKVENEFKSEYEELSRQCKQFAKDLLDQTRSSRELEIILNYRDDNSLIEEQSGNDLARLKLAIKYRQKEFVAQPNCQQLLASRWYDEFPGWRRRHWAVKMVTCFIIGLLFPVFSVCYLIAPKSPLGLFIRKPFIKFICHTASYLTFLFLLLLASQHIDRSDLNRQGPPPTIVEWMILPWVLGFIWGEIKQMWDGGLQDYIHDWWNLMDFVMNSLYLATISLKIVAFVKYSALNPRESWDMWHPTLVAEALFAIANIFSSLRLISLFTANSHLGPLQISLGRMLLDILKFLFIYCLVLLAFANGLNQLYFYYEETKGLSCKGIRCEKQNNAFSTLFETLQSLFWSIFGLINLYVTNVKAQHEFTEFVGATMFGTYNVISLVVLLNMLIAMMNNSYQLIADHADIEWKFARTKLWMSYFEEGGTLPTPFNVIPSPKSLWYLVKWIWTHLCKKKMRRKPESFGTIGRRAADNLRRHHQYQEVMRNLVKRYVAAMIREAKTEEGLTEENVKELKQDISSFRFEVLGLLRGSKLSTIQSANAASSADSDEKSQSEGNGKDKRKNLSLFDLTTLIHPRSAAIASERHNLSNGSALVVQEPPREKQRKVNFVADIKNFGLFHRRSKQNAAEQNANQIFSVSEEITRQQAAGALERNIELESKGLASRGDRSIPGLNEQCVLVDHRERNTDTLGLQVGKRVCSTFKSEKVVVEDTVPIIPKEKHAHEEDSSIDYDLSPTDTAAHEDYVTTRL
# Sequence of Potassium voltage-gated channel subfamily KQT member 1 (Homo sapiens) (P51787 whole entry, looked up): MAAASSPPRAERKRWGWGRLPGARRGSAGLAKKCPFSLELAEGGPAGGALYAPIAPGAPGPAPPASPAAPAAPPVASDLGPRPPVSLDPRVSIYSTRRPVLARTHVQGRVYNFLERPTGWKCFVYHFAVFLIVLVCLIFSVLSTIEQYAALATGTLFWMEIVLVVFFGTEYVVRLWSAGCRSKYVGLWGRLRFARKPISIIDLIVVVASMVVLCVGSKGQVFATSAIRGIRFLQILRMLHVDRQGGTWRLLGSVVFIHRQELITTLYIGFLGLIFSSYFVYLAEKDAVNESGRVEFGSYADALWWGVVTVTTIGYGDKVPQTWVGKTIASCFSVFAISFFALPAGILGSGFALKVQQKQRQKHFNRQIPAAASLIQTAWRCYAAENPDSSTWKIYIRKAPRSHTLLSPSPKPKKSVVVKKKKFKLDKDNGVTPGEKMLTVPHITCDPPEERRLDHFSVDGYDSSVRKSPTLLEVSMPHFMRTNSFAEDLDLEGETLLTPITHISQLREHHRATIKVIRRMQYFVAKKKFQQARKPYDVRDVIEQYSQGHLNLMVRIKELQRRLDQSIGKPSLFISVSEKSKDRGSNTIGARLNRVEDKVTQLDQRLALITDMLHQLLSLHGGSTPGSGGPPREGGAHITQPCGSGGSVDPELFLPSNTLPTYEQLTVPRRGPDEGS
# Sequence of Short transient receptor potential channel 6 (Mus musculus) (Q61143 whole entry, looked up): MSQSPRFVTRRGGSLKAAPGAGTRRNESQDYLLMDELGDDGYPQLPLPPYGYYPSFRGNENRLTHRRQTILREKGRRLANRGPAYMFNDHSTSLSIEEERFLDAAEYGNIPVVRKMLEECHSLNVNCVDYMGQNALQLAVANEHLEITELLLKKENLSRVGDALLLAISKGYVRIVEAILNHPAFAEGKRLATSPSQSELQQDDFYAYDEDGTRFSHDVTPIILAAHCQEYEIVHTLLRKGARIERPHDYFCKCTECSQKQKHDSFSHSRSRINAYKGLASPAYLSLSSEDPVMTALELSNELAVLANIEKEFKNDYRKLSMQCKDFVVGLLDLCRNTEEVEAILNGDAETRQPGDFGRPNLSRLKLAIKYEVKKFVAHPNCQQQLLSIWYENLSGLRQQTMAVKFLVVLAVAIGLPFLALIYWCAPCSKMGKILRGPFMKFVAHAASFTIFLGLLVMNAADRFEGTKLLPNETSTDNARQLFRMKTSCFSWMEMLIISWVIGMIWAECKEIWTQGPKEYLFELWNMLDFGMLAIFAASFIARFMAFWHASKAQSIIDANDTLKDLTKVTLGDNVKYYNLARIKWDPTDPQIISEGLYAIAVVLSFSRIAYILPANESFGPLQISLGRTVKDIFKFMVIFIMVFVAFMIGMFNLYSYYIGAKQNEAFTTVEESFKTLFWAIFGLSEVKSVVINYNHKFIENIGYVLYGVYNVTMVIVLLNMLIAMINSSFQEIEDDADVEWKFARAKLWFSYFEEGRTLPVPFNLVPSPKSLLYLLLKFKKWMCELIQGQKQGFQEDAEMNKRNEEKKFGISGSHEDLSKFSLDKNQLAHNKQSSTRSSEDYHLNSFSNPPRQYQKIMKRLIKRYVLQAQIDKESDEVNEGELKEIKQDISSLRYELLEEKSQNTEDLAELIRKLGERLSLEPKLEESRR
smiles,measurement,setting,value
CCOc1ccccc1OCC(=O)Nc1cc(S(=O)(=O)N2CCCCC2)ccc1N1CCN(CC)CC1,activation,[1],195% (active)
same,outcome,[2],inactive
same,outcome,[3],inactive
same,outcome,[4],inactive
same,outcome,[5],inactive
same,outcome,[6],inactive
same,outcome,[7],inactive
same,outcome,[8],inactive
same,outcome,[9],inactive
same,outcome,[10],inactive
same,outcome,[11],inactive
same,activation,[12],45% (active)
same,outcome,[13],inactive
same,outcome,[14],inactive
same,outcome,[15],inactive
same,outcome,[16],inactive
same,outcome,[17],inactive
same,outcome,[18],inactive
same,outcome,[19],inactive
same,outcome,[20],inactive
COc1ccc(C2Nc3ccccc3C(=O)N2Cc2ccco2)cc1COc1ccc(NC(C)=O)cc1 (stereo not given),outcome,[1],inactive
same,outcome,[2],inactive
same,outcome,[3],inactive
same,outcome,[4],inactive
same,outcome,[5],inactive
same,outcome,[6],inactive
same,outcome,[7],inactive
same,outcome,[8],inactive
same,outcome,[9],inactive
same,activation,[10],29% (active)
same,outcome,[11],inactive
same,outcome,[12],inactive
same,outcome,[13],inactive
same,outcome,[14],inactive
same,outcome,[15],inactive
same,outcome,[16],inactive
Cc1cccc2cc(C(c3nnnn3Cc3ccccc3)N3CCN(C)CC3)c(=O)[nH]c12 (stereo not given),activation,[1],118% (active)
same,outcome,[2],inactive
same,outcome,[3],inactive
same,outcome,[4],inactive
same,outcome,[5],inactive
same,outcome,[6],inactive
same,outcome,[7],inactive
same,outcome,[8],inactive
same,outcome,[9],inactive
same,activation,[10],29% (active)
same,outcome,[11],inactive
same,outcome,[12],inactive
same,outcome,[13],inactive
same,outcome,[14],inactive
same,outcome,[15],inactive
same,outcome,[16],inactive
Cc1ccc(/C=N\NC(=O)C2COc3cc4ccccc4cc3O2)o1 (stereo not given),activation,[1],102% (active)
same,outcome,[2],inactive
same,outcome,[3],inactive
same,outcome,[4],inactive
same,outcome,[5],inactive
same,outcome,[6],inactive
same,outcome,[7],inactive
same,outcome,[8],inactive
same,outcome,[9],inactive
same,activation,[10],27% (active)
same,outcome,[11],inactive
same,activation,[12],40.6% (active)
same,outcome,[13],inactive
same,outcome,[14],inactive
same,outcome,[15],inactive
same,outcome,[16],inactive
CCCOc1ccc(C(=O)NNC(=S)NC(=O)c2ccco2)cc1,activation,[1],223% (active)
same,outcome,[2],inactive
same,outcome,[3],inactive
same,outcome,[4],inactive
same,outcome,[5],inactive
same,outcome,[6],inactive
same,outcome,[7],inactive
same,outcome,[8],inactive
same,outcome,[9],inactive
same,activation,[10],38.5% (active)
same,outcome,[11],inactive
same,activation,[12],143% (active)
same,outcome,[13],inactive
same,outcome,[14],inactive
same,activation,[15],61.8% (active)
same,outcome,[16],inactive
same,activation,[17],195% (active)
same,potentiation,[18],212% (active)
same,potentiation,[19],340% (active)
same,outcome,[20],inactive
O=C(N/N=C/c1cc([N+](=O)[O-])cc(Br)c1O)C12CC3CCC(CC(C3)C1)C2,activation,[1],82% (active)
same,outcome,[2],inactive
same,outcome,[3],inactive
same,outcome,[4],inactive
same,outcome,[5],inactive
same,outcome,[6],inactive
same,outcome,[7],inactive
same,outcome,[8],inactive
same,outcome,[9],inactive
same,activation,[10],28.5% (active)
same,outcome,[11],inactive
same,activation,[12],68.6% (active)
same,outcome,[13],inactive
same,outcome,[14],inactive
same,activation,[15],33.8% (active)
same,outcome,[16],inactive
same,activation,[17],158% (active)
same,potentiation,[18],43.5% (active)
same,potentiation,[19],163% (active)
same,outcome,[20],inactive
O=c1c2cc(Br)ccc2nc(-c2ccc(Cl)cc2)n1O,activation,[1],268% (active)
same,outcome,[2],inactive
same,outcome,[3],inactive
same,outcome,[4],inactive
same,outcome,[5],inactive
same,outcome,[6],inactive
same,outcome,[7],inactive
same,outcome,[8],inactive
same,outcome,[9],inactive
same,outcome,[10],inactive
same,outcome,[11],inactive
same,activation,[12],102% (active)
same,outcome,[13],inactive
same,outcome,[14],inactive
same,activation,[15],31.7% (active)
same,outcome,[16],inactive
same,activation,[17],654% (active)
same,potentiation,[18],354% (active)
same,potentiation,[19],708% (active)
same,outcome,[20],inactive
COC(=O)C1=NN(C(=O)c2cccc(Br)c2)C(O)(c2ccc(Cl)cc2)C1 (stereo not given),activation,[1],121% (active)
same,outcome,[2],inactive
same,outcome,[3],inactive
same,outcome,[4],inactive
same,outcome,[5],inactive
same,outcome,[6],inactive
same,outcome,[7],inactive
same,outcome,[8],inactive
same,outcome,[9],inactive
same,outcome,[10],inactive
same,outcome,[11],inactive
same,activation,[12],98.1% (active)
same,outcome,[13],inactive
same,outcome,[14],inactive
same,outcome,[15],inactive
same,outcome,[16],inactive
same,activation,[17],575% (active)
same,potentiation,[18],318% (active)
same,potentiation,[19],745% (active)
same,outcome,[20],inactive
Cc1occc1C(=O)NNC(=S)NC(=O)COc1ccc(Cl)cc1Cl,activation,[1],108% (active)
same,outcome,[2],inactive
same,outcome,[3],inactive
same,outcome,[4],inactive
same,outcome,[5],inactive
same,outcome,[6],inactive
same,outcome,[7],inactive
same,outcome,[8],inactive
same,outcome,[9],inactive
same,outcome,[10],inactive
same,outcome,[11],inactive
same,activation,[12],58.4% (active)
same,outcome,[13],inactive
same,outcome,[14],inactive
same,activation,[15],18.4% (active)
same,outcome,[16],inactive
same,activation,[17],256% (active)
same,potentiation,[18],259% (active)
same,potentiation,[19],442% (active)
same,outcome,[20],inactive
O=c1c2cc(Br)ccc2nc(-c2cccc(C(F)(F)F)c2)n1O,activation,[1],449% (active)
same,outcome,[2],inactive
same,outcome,[3],inactive
same,outcome,[4],inactive
same,outcome,[5],inactive
same,outcome,[6],inactive
same,outcome,[7],inactive
same,outcome,[8],inactive
same,outcome,[9],inactive
same,outcome,[10],inactive
same,outcome,[11],inactive
same,activation,[12],111% (active)
same,outcome,[13],inactive
same,outcome,[14],inactive
same,activation,[15],60.8% (active)
same,outcome,[16],inactive
same,activation,[17],808% (active)
same,potentiation,[18],372% (active)
same,potentiation,[19],766% (active)
same,outcome,[20],inactive
CN(C)CCCN(C(=O)c1ccc(S(=O)(=O)N(C)C2CCCCC2)cc1)c1nc2ccc(F)cc2s1,activation,[1],155% (active)
same,outcome,[2],inactive
same,outcome,[3],inactive
same,outcome,[4],inactive
same,outcome,[5],inactive
same,outcome,[6],inactive
same,outcome,[7],inactive
same,outcome,[8],inactive
same,outcome,[9],inactive
same,outcome,[10],inactive
same,outcome,[11],inactive
same,activation,[12],5.36% (active)
same,outcome,[13],inactive
same,outcome,[14],inactive
same,outcome,[15],inactive
same,outcome,[16],inactive
Cc1cccc(C(=O)NC(=S)NNC(=O)c2cccs2)c1,activation,[1],226% (active)
same,outcome,[2],inactive
same,outcome,[3],inactive
same,outcome,[4],inactive
same,outcome,[5],inactive
same,outcome,[6],inactive
same,outcome,[7],inactive
same,outcome,[8],inactive
same,outcome,[9],inactive
same,activation,[10],34.5% (active)
same,outcome,[11],inactive
same,activation,[12],125% (active)
same,outcome,[13],inactive
same,outcome,[14],inactive
same,activation,[15],67.1% (active)
same,outcome,[16],inactive
same,activation,[17],142% (active)
same,potentiation,[18],75% (active)
same,potentiation,[19],210% (active)
same,current potentiation,[20],22.2% (active)
Cn1c(-c2cccc3ccccc23)n[nH]c1=S,activation,[1],117% (active)
same,activation,[2],97% (active)
same,outcome,[3],inactive
same,outcome,[4],inactive
same,outcome,[5],inactive
same,outcome,[6],inactive
same,outcome,[7],inactive
same,outcome,[8],inactive
same,outcome,[9],inactive
same,outcome,[10],inactive
same,outcome,[11],inactive
same,activation,[12],30.5% (active)
same,outcome,[13],inactive
same,outcome,[14],inactive
same,outcome,[15],inactive
same,outcome,[16],inactive

# Source: PubChem BioAssay
